Experimental data reported in PubChem BioAssay AID1619 (SRMLSC, 2009).
Screen size: about 220,000 compounds; about 830 (0.38%) were called active.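 The calls were made as follows: active = compound inhibiting the enzyme by more than half at any dose during confirmatory dose-response retesting; inconclusive = strong single-dose inhibitors picked by rank but not retested; inactive = the rest.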 The list is a sample of the results. Potency and affinity values are given separately.

target: Leucine aminopeptidase (Plasmodium falciparum (isolate 3D7)) (UniProt Q8IL11); experiment: P. falciparum M17LAP inhibitors, primary screen, biochemical, fluorogenic H-Leu-NHMec substrate, 1536-well (AID 1619); conditions: recombinant M17LAP, H-Leu-NHMec fluorogenic kinetic assay; at 30 µM; active compounds read high;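 also: plate controls were full reaction with DMSO carrier for no effect and no enzyme background for full effect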
Sequence (Q8IL11 whole entry, looked up): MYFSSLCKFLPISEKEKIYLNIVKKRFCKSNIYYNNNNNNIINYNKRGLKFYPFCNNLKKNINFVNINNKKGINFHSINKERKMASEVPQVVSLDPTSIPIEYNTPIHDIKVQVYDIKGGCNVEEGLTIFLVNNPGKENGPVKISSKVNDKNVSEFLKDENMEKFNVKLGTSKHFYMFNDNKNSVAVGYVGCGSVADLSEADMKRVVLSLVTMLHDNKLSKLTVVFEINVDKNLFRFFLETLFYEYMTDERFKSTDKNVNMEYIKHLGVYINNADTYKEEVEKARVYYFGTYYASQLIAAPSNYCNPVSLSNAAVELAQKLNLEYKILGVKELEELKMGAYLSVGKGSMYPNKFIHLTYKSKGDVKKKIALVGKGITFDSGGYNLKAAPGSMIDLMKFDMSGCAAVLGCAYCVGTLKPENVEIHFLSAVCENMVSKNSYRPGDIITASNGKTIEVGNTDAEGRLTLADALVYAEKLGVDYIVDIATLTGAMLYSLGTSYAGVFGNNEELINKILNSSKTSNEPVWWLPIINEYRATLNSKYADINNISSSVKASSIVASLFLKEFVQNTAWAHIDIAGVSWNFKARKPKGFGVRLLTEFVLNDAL

inhibition, inactive:
COc1ccccc1CNC(=O)COC(=O)Cc1c(F)cccc1Cl -4.41%
CC(C)C(=O)Nc1ccc(NC(=S)NC(=O)c2cc3ccccc3o2)cc1 -4.08%
COc1ccc(OC)c(NC(=S)N(CCc2c(C)[nH]c3ccc(C)cc23)Cc2cccs2)c1 3.79%
Cc1csc(NC(=O)c2cc(=O)[nH]c3ccc(S(=O)(=O)N4CCOCC4)cc23)n1 -22.8%
O=C(CSc1nc2ccccc2o1)N/N=C/c1ccccc1 17.4%
CSc1nc(C)cc(SCC(=O)N/N=C/c2ccccc2)n1 -5.92%
COc1ccc(/C=N/NC(=O)CSCC(=O)Nc2ccccc2)cc1 -7.59%
COc1ccc(/C=N/NC(=O)CC(=O)N/N=C/c2ccc(OC)cc2)cc1 14.7%
Cc1cc(C(=O)Nc2ccccc2N2CCOCC2)ccc1[N+](=O)[O-] 8.21%
O=C(c1ccc(CN2CCOCC2)cc1)N1CCN(c2ccccc2)CC1 3.18%
Cc1ccc(C)c(NC(=O)c2ccc(S(=O)(=O)C(F)F)cc2)c1 -0.05%
COc1ccccc1N1CCN(C(=O)c2cc(C(C)(C)C)oc2C)CC1 13.9%
O=C1OCCC1Sc1nc2ccccc2c(=O)n1-c1ccc(F)cc1 (stereo not given) -2.24%
CCC1=Nc2cc(C(=O)O)ccc2Sc2ccc(Cl)cc21 7.99%
Cc1ccc(C(=O)NC(Cc2c[nH]c3ccccc23)C(=O)O)cc1 (stereo not given) 17.6%
CCOc1ccccc1Nc1nnc(SCC(=O)Nc2ccc3[nH]c(=O)[nH]c3c2)s1 -4.13%
CCOc1ccccc1Nc1nnc(SCC(=O)Nc2cc(C)on2)s1 -0.81%
Cc1ccc(C)c(OCC(=O)NC(Cc2c[nH]c3ccccc23)C(=O)O)c1 (stereo not given) -8.94%
CC(C)C(=O)Nc1nc2c(c(=O)[nH]1)CCCC2 3.8%
CCc1n[n+](CC(=O)c2ccccc2)c(N)s1 -0.05%
COc1ccc(-c2[nH]ncc2/C=C(/C#N)C(=O)NC2CCCCC2)cc1 0.03%
COc1ccc(-c2[nH]ncc2/C=C(/C#N)C(=O)NC2CCCCCC2)cc1 -2.26%
O=C(c1cc(-c2ccccc2)on1)N1CCN(Cc2ccc3c(c2)OCO3)CC1 -6.81%
CCc1ccccc1NC(=O)CSc1ccsc1[N+](=O)[O-] 6.13%
Cc1ccccc1NC(=O)CSc1ccsc1[N+](=O)[O-] 8.37%
Cc1cccc(C(=O)N2CCCCCC2)c1[N+](=O)[O-] -0.16%
CCN1CCN(CC(O)COCc2ccccc2)CC1 (stereo not given) 8.64%
CCCN(C(=O)/C=C/c1ccco1)c1c(N)n(Cc2ccccc2)c(=O)[nH]c1=O 12.1%
Cc1nn(C(C)C(=O)NC2C(=O)N3C(C(=O)O)=C(CSc4nnnn4C)CSC23)cc1Cl (stereo not given) 48.7%
Cn1nnnc1SCC1=C(C(=O)O)N2C(=O)C(NC(=O)C3CC3c3ccccc3)C2SC1 (stereo not given) 20.4%
COc1ccc(Cn2cnc3c([N+](=O)[O-])c(C)c(C)cc32)cc1 16.7%
O=C(Cc1csc(N2CCOCC2)n1)N/N=C/c1ccc(F)cc1 45.5%
COc1ccccc1NC(=O)Nc1cc(C(C)C)ccc1C 3.16%
CCOc1cc(/C=C2\C(=O)N(CCc3ccc(OC)c(OC)c3)C(C)=C2C(=O)OC)ccc1O 7.43%
COc1cc(/C=C2/NC(=O)N(Cc3ccccc3F)C2=O)ccc1O -1.31%
COc1ccc(C(=O)Nc2ccc(Cl)cc2C(=O)NCCN2CCOCC2)cc1 5.43%
Cc1ccc(S(=O)(=O)NNC(=O)CC#N)cc1 5.13%
COc1cc(/C=C2\SC(=N)N(c3ccc4c(c3)OCO4)C2=O)cc(OC)c1O 1.69%
COc1ccccc1N1C(=N)S/C(=C\c2ccc(-c3ccccc3C(=O)O)o2)C1=O 61.1%
Cc1cccc(NC(=O)CN2C(=O)S/C(=C\c3ccc(-c4cccc(C(=O)O)c4C)o3)C2=O)c1 4.08%
N=C1S/C(=C\c2ccco2)C(=O)N1c1ccc2c(c1)OCO2 6.49%
O=C(COC(=O)Cc1ccc(Br)cc1)NCC1CCCCC1 1.79%
CCOC(=O)N1CCN(C(=O)CSc2ccc(-c3cccnc3)nn2)CC1 -5.54%
Oc1ccc(-c2nc3ccccc3s2)c(O)c1 -4.82%
Cc1c(O)ccc(-c2n[nH]c(C(=O)O)c2-c2nc3ccccc3s2)c1O -2.67%
Cc1nc2ccccn2c1C(=O)CSc1ccccc1 24.3%
CCOC(=O)Cc1n[nH]c(=O)c2ccccc12 1.58%
O=C(NCc1ccccn1)c1cc(-c2ccccc2)on1 8.29%
COC(=O)CSc1nnc(-c2ccco2)n1-c1ccc(C)cc1 13.9%
CC(C)OC(=O)CSc1nnc(-c2ccco2)n1N 6.79%
CCOC(=O)CSc1nnc(-c2ccco2)n1-c1ccccc1 11.8%
CCOC(=O)CSc1nnc(-c2ccoc2C)n1-c1ccc(C)cc1 14.1%
Cc1ccc(OCCn2c(=O)oc3ccc(C)cc32)cc1 13.7%
Cn1c(SCC(N)=O)nnc1C1CCN(C(=O)NC2CCCCC2)CC1 -3.93%
COc1ccc(C)cc1NC(=O)C1CCCCC1C(=O)O (stereo not given) 52.8%
COc1ccc(OC)c(NC(=O)C2CC(C)=C(C)CC2C(=O)O)c1 (stereo not given) 34.4%
COc1ccc(C(C)(C)C)cc1NC(=O)C1C2C=CC(C2)C1C(=O)O (stereo not given) 7.82%
COc1ccc(OC)c(NC(=O)C2CCCCC2C(=O)O)c1 (stereo not given) 40.9%
COc1ccc2cc(C(c3nnnn3CCc3ccccc3)N3CCCC(C)C3)c(=O)[nH]c2c1 (stereo not given) 10.6%
CCCCNS(=O)(=O)c1ccc(S(=O)(=O)N2CCC3(CC2)OCCO3)cc1 -5.01%
COC(=O)C1=C(NC(=O)COc2ccc(Cl)cc2Cl)CCS1 49.6%
CC(C)(C)c1ccc(N/N=C(\C#N)S(=O)(=O)C(C)(C)C)cc1 23.4%
CC(C)(C)S(=O)(=O)/C(C#N)=N/Nc1ccc(S(N)(=O)=O)cc1 16.4%
CC(C)(C)S(=O)(=O)/C(C#N)=N/Nc1ccc(Cl)cc1 12.6%
COc1ccc(N/N=C(/C#N)S(=O)(=O)C(C)(C)C)cc1 5.23%
CC(C)(C)S(=O)(=O)/C(C#N)=N/Nc1ccc(S(C)(=O)=O)cc1 43.2%
CC(C)(C)S(=O)(=O)/C(C#N)=N/Nc1ccc(C#N)cc1 19.9%
Cn1c(SCc2ccc(Cl)cc2)nc(C(F)(F)F)cc1=O -4.09%
CCN(CC)C(=O)C(=O)c1cn(CC(=O)NCC2CCCO2)c2ccccc12 (stereo not given) -6.14%
Cc1cccc(NC(=O)c2nc[nH]c2C(=O)NCC(=O)OC(C)(C)C)c1 -3.35%
O=C(NCC1CCCO1)c1csc(Nc2cccc3ccccc23)n1 (stereo not given) 4.77%
O=C(COc1cccc(NC(=O)c2ccco2)c1)c1ccccc1 -14.2%
O=C(NCCN1CCOCC1)c1ccc(NC(=O)C2COc3ccccc3O2)cc1 (stereo not given) 3.85%
CCOc1ccc(-n2c(COc3ccccc3)nnc2SCC(N)=O)cc1 -3.38%
Cc1ccc(NC(=O)Cn2nc(C)c3ccccc3c2=O)cc1 23.3%
Cc1nn(CC(=O)Nc2ccccc2)c(=O)c2ccccc12 20%
CC1=C(C)CC(C(=O)NNC(=O)c2ccccc2)C(C(=O)O)C1 (stereo not given) 32.1%
CC(C)(C)C1CCc2c(C(=O)NNC(=O)/C=C/C(=O)O)csc2C1 (stereo not given) 43.8%
Cc1scc(C(=O)NNC(=O)CCC(=O)O)c1C 1.05%
CC1=C(C)CC(C(=O)NNC(=O)c2csc(C)c2C)C(C(=O)O)C1 (stereo not given) 44.2%
CCNC(=S)NNC(=O)c1csc2c1CCC(C)C2 (stereo not given) -1.92%
CC(C)(C)C1CCc2c(C(=O)N/N=C/c3cccs3)csc2C1 (stereo not given) 1.12%
COCc1cc(C)nc(SCc2nc3ccccc3c(=O)[nH]2)c1C#N -5.07%
CCOC(=O)c1cc(-c2ccccc2)sc1NC(=O)C(C)N1C(=O)c2ccccc2C1=O (stereo not given) -1.18%
Nc1cc(-c2ccco2)no1 -0.59%
O=C1c2[nH]nc(-c3ccccc3O)c2C(c2ccccc2F)N1Cc1ccco1 (stereo not given) 16%
O=C(C(c1ccccc1)c1ccccc1)N1CCN(c2ccccn2)CC1 4.89%
CC(=O)c1nc(N2C(=O)C3CC=C(C)CC3C2=O)sc1C (stereo not given) 7.37%
COc1ccc2sc(N3C(=O)CC(Cc4cccc(C)c4)C3=O)nc2c1 (stereo not given) 29.4%
CCOC(=O)/C(=C\c1ccc([N+](=O)[O-])o1)NC(=O)c1ccccc1 -88.3%
O=C(Cc1cn(Cc2cccc(Cl)c2)c2ccccc12)N1CCCCCC1 -20.4%
O=c1c2c3c(sc2nc2sc(CN4CCCCC4)cn12)CCCC3 -6.38%
CC1CCc2c(sc(NC(=O)c3ccccc3C(=O)O)c2C#N)C1 (stereo not given) 1.93%
N#Cc1c(NC(=O)C2CCCO2)sc2c1CCCCCC2 (stereo not given) 13.1%
N#Cc1c(NC(=O)C2CC2)sc2c1CCCCC2 28.1%
CC1CCc2sc(NC(=S)NC(=O)c3ccccc3)c(C#N)c2C1 (stereo not given) -12%
CC(=O)Nc1sc2c(c1C#N)CCCCC2 -1.44%
N#Cc1c(NC(=O)C2CCCO2)sc2c1CCCCC2 (stereo not given) -2.74%
N#Cc1c(NC(=O)CCC(=O)O)sc2c1CCCCC2 34.4%
N#Cc1c(NC(=O)c2ccccc2)sc2c1CCCCC2 21.1%
